Experimental data reported in PubChem BioAssay (NCI).
The panel holds about 83,000 compounds, 20% with a hit somewhere; the sample as a whole holds those more often.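 How to read the values: 0–100, growth inhibition (40 = 60% inhibited); 0, no net growth; -100 to 0, cell death (-40 = 40% of starting cells died; -100 = all dead).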 Calls of active or inactive are those of the source. How the source made its calls: active means growth percent below 10; inactive means the rest.

Legend:
Assay in all cases: NCI-60 one-dose screen, 48 h (100 = growth as untreated, 0 = no growth, -100 = all killed)
Conditions in all cases: 10 µM unless noted
DU-145 prostate = test system: DU-145 prostate
K-562 leukemia = test system: K-562 leukemia
MALME-3M melanoma = test system: MALME-3M melanoma
MDA-MB-231 breast = test system: MDA-MB-231 breast
RXF 393 renal = test system: RXF 393 renal
SF-268 CNS = test system: SF-268 CNS
SF-295 CNS = test system: SF-295 CNS
SF-539 CNS = test system: SF-539 CNS
UACC-257 melanoma = test system: UACC-257 melanoma
M14 melanoma = test system: M14 melanoma

Measured: growth

C/C(Cc1ccc(Cl)cc1)=C(\c1ccc(OCCN2CCCCCC2)cc1)c1ccc(OC(=O)c2ccccc2)cc1
inactive: DU-145 prostate 55.6% | MALME-3M melanoma 11.7% | MDA-MB-231 breast 39.7% | RXF 393 renal 22% | SF-268 CNS 37.1% | SF-295 CNS 56% | SF-539 CNS 71% | UACC-257 melanoma 45.2%
active: K-562 leukemia 1.83% | M14 melanoma -49.8%

COc1ccc(-c2cc(-c3cccnc3)nc3sc4c(N)c(C(C)=O)c(-c5ccccc5)nc4c23)cc1OC
inactive: DU-145 prostate 80.9% | K-562 leukemia 32.3% | MALME-3M melanoma 93.3% | MDA-MB-231 breast 51.5% | RXF 393 renal 50.1% | SF-268 CNS 69.6% | SF-295 CNS 48.7% | SF-539 CNS 52.8% | UACC-257 melanoma 92.3% | M14 melanoma 104%

CC(C)c1ccc2c(c1)CC[C@H]1[C@](C)(C(=O)OCC#CCN3CCCC3)CCC[C@]21C
inactive: DU-145 prostate 89.3% | K-562 leukemia 39.8% | MALME-3M melanoma 70.8% | MDA-MB-231 breast 100% | RXF 393 renal 74% | SF-268 CNS 89.1% | SF-295 CNS 97.5% | SF-539 CNS 77.8% | UACC-257 melanoma 82.4% | M14 melanoma 82.4%

O=C(O)CCCCCCCCCCN1C(=O)/C(=C2/C(=O)N(CC(=O)O)c3ccc(Br)cc32)SC1=S
inactive: DU-145 prostate 106% | K-562 leukemia 69.6% | MALME-3M melanoma 96.9% | MDA-MB-231 breast 92.3% | RXF 393 renal 113% | SF-268 CNS 96.9% | SF-295 CNS 103% | SF-539 CNS 104% | UACC-257 melanoma 97.9% | M14 melanoma 96.3%

Brc1ccc(Nc2nc(Nc3cnc4ccccc4c3)c3[nH]cnc3n2)cc1
inactive: DU-145 prostate 81.3% | K-562 leukemia 79.7% | MALME-3M melanoma 105% | MDA-MB-231 breast 53.8% | RXF 393 renal 75.8% | SF-268 CNS 76.6% | SF-295 CNS 84.7% | SF-539 CNS 87.4% | UACC-257 melanoma 90.3% | M14 melanoma 84.8%

C[C@H]1[C@H](C)CC[C@]2(C(=O)NCCNCCN)CC[C@]3(C)C(=CC[C@@H]4[C@@]5(C)CCC(=O)C(C)(C)[C@@H]5CC[C@]43C)[C@H]12
active: K-562 leukemia -9.33% | SF-539 CNS -28.3%
inactive: DU-145 prostate 51.6% | MALME-3M melanoma 71.3% | MDA-MB-231 breast 52.9% | RXF 393 renal 85% | SF-268 CNS 72.6% | SF-295 CNS 102% | UACC-257 melanoma 88.7% | M14 melanoma 40.9%

CN(C)CCCn1c2c(c3cnccc3c1=O)C(=O)c1ccccc1-2
active: DU-145 prostate -16.9% | K-562 leukemia 3.18% | MALME-3M melanoma -45.7% | MDA-MB-231 breast 0.187% | RXF 393 renal -28.4% | SF-268 CNS -3.3% | SF-295 CNS 6.47% | SF-539 CNS -6.26% | UACC-257 melanoma -26.8% | M14 melanoma -47.9%

COc1ccc(C2[C@@H](c3ccccc3)C(=O)N2c2cc(OC)c(OC)c(OC)c2)cc1F (stereo not given in full)
inactive: DU-145 prostate 11% | MALME-3M melanoma 69.1% | MDA-MB-231 breast 32.3% | RXF 393 renal 13.5% | SF-268 CNS 31.5% | SF-539 CNS 14.8% | UACC-257 melanoma 20.8%
active: K-562 leukemia 5.35% | SF-295 CNS 0.875% | M14 melanoma 4.59%

COc1cc(C=C2C(=O)NC(=S)NC2=O)cc(CN2CCCC2)c1O
inactive: DU-145 prostate 113% | K-562 leukemia 108% | MALME-3M melanoma 108% | MDA-MB-231 breast 111% | RXF 393 renal 103% | SF-268 CNS 99.6% | SF-295 CNS 104% | SF-539 CNS 101% | UACC-257 melanoma 98.8% | M14 melanoma 109%

C=C1C(=O)O[C@H]2[C@H]1CC/C(CNC(=O)Cc1c[nH]c3ccccc13)=C\CC[C@@]1(C)O[C@@H]21
inactive: DU-145 prostate 26.5% | MALME-3M melanoma 14.2% | MDA-MB-231 breast 16.1% | SF-268 CNS 51.2% | SF-295 CNS 69.9%
active: K-562 leukemia -12.2% | RXF 393 renal -72.3% | SF-539 CNS -27.1% | UACC-257 melanoma 5.96% | M14 melanoma 3.28%

O=C1/C(=C/c2ccc(Cl)cc2)CN(C(=O)C(Cl)Cl)C/C1=C\c1ccc(Cl)cc1
active: DU-145 prostate -89.7% | K-562 leukemia -3.91% | MALME-3M melanoma -65% | MDA-MB-231 breast -23.9% | RXF 393 renal -88.2% | SF-268 CNS -74.9% | SF-295 CNS -86.7% | SF-539 CNS -96.3% | UACC-257 melanoma -42.3% | M14 melanoma -68.7%

CSc1nc2ccc(C)cc2cc1/C=C1/C=C(c2ccccc2)NC1=O
inactive: DU-145 prostate 47.4% | K-562 leukemia 41.3% | MALME-3M melanoma 40.4% | MDA-MB-231 breast 38.5% | RXF 393 renal 79.1% | SF-268 CNS 66.3% | SF-295 CNS 36.7% | SF-539 CNS 39.5% | UACC-257 melanoma 80% | M14 melanoma 64.1%

O=C1O[C@@H](c2ccccc2Cl)[C@@H]2c3cc4c(cc3CCN12)OCO4
inactive: DU-145 prostate 105% | K-562 leukemia 87.5% | MALME-3M melanoma 101% | MDA-MB-231 breast 97.2% | RXF 393 renal 111% | SF-268 CNS 93.2% | SF-295 CNS 102% | SF-539 CNS 107% | UACC-257 melanoma 90.7% | M14 melanoma 105%

O=C(/C=C/c1ccccc1)c1cccc2ccccc12
inactive: DU-145 prostate 15.6% | K-562 leukemia 10.6% | MALME-3M melanoma 68.8% | MDA-MB-231 breast 55.1% | RXF 393 renal 12.4% | SF-268 CNS 42.1% | SF-295 CNS 34.8% | SF-539 CNS 51.2% | UACC-257 melanoma 40.2% | M14 melanoma 86.7%

CC(O)CNC(Cc1ccccc1)c1ccc2c(c1)OCO2 (stereo not given)
inactive: DU-145 prostate 107% | K-562 leukemia 90.5% | MALME-3M melanoma 91% | MDA-MB-231 breast 99.5% | RXF 393 renal 110% | SF-268 CNS 95.9% | SF-295 CNS 88.8% | SF-539 CNS 87.4% | UACC-257 melanoma 103% | M14 melanoma 80.4%

COc1cc(-c2cc(-c3ccc(Nc4nc(Nc5ccc(Cl)cc5)nc(Nc5ccc(Cl)cc5)n4)cc3)no2)cc(OC)c1OC
inactive: DU-145 prostate 80.6% | K-562 leukemia 50.9% | MALME-3M melanoma 88.7% | MDA-MB-231 breast 64.4% | RXF 393 renal 33.9% | SF-268 CNS 67.9% | SF-295 CNS 62.3% | SF-539 CNS 74.9% | UACC-257 melanoma 100% | M14 melanoma 68.3%

C=C1C(=O)O[C@H]2[C@H]1CC/C(COC(=O)C(=O)c1c[nH]c3ccc(Cl)cc13)=C\CC[C@@]1(C)O[C@@H]21
active: DU-145 prostate -96.2% | K-562 leukemia 2.92% | MALME-3M melanoma -75.7% | MDA-MB-231 breast -74.8% | RXF 393 renal -92.9% | SF-268 CNS -81.3% | SF-295 CNS -10.6% | SF-539 CNS -78.5% | UACC-257 melanoma -75.9% | M14 melanoma -83.1%

Cc1cc(Cl)nc(N2CCN(CCNc3ccnc4cc(Cl)ccc34)CC2)n1
inactive: DU-145 prostate 66.6% | K-562 leukemia 10.5% | MALME-3M melanoma 41.8% | MDA-MB-231 breast 49.5% | RXF 393 renal 61.5% | SF-268 CNS 72.2% | SF-295 CNS 36.4% | SF-539 CNS 31.7% | UACC-257 melanoma 13.5% | M14 melanoma 30.9%

CCCCCCCCCCOC(=O)c1nn(C(C)=O)c2cc(C)c(C)cc12
inactive: DU-145 prostate 106% | K-562 leukemia 95.2% | MALME-3M melanoma 104% | MDA-MB-231 breast 105% | RXF 393 renal 104% | SF-268 CNS 102% | SF-295 CNS 96% | SF-539 CNS 97.6% | UACC-257 melanoma 96.3% | M14 melanoma 90.7%

N#Cc1c(-c2ccc(Br)cc2)nc2c(N=Nc3ccc(S(N)(=O)=O)cc3)c(N)nn2c1N
inactive: DU-145 prostate 33.2% | K-562 leukemia 36.3% | MALME-3M melanoma 57.7% | MDA-MB-231 breast 41.2% | RXF 393 renal 42.2% | SF-268 CNS 55.9% | SF-295 CNS 61.9% | SF-539 CNS 38.6% | UACC-257 melanoma 82.6% | M14 melanoma 41.4%

O=C(NC1CCC(Br)CC1)C1CCCC(S(=O)(=O)NC2CCCCC2)C1 (stereo not given)
active: K-562 leukemia 8.64% [25 µM] | SF-295 CNS -4.06% [25 µM] | UACC-257 melanoma -6.91% [25 µM]
inactive: DU-145 prostate 29.9% [25 µM] | MALME-3M melanoma 19.5% [25 µM] | MDA-MB-231 breast 36.1% [25 µM] | RXF 393 renal 37.2% [25 µM] | SF-268 CNS 20.8% [25 µM] | SF-539 CNS 28.8% [25 µM] | M14 melanoma 22.1% [25 µM]
